Where “and” joins values, the source holds several entries; their conditions need not be identical. Equal entries are not always repeated. Records with an inconclusive call do not appear. A structure can be active in one record and inactive in another. Calls of active or inactive are those of the source. Unless noted, calls follow the shape of the dose curve; as a rule, active = well fitted curve in the direction sought with a large enough effect in the repeat runs; inconclusive = weak or mixed curves; inactive = no such curve, though single readings can be large; an effect the other way counts as inactive or inconclusive. Starred links: 1 amine or outer side, 2 acyl side, 3 side chain; linkers in the order of their positions; H or OH if unused. Positions of bridges follow the written chain, without caps; N, C: chain ends. Non-standard residues stand in square brackets, D forms with d. Residues, ends and D or L forms follow the SMILES beside them. Chains are numbered I, II in the order given. Actinocin(9to1) = Cc1c2oc3c(C)ccc(C(=O)[*:1])c3nc-2c(C(=O)[*:2])c(N)c1=O; NMeV = CN[C@H](C(=O)O)C(C)C; Sar = CNCC(=O)O
Columns and labels:
[1] = qHTS assay to identify small molecule agonists of H2AX (AID 1224845; active = well fitted activation curve with a large enough effect in the signal ratio in the repeat runs, not every such curve was filed as active; the % refers to the signal ratio; also: potency is read from the fitted curve at half-maximal effect); details: CHO-K1 phospho-H2AX Ser139 HTRF, 3 h; series mostly up to 154 µM
Method in brief: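 Wild-type CHO-K1 cells plated overnight, then exposed 3 hr at 37C to compounds at 15 concentrations (0.76% DMSO). Lysed, then HTRF anti-pH2AX(S139)-cryptate/anti-H2AX-d2 detection after 24 hr at room temperature; emissions 665 and 620 nm.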

[2] = qHTS assay to identify small molecule agonists of H2AX - cell viability counter screen (AID 1224847; calls by dose curve; also: nearly all actives have a fitted effect of over 30% in size; also: potency is read from the fitted curve at half-maximal effect); details: CHO-K1 viability, CellTiter-Glo luminescence, 3 h; series mostly up to 154 µM
Method in brief: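 After overnight plating of 1000 CHO-K1 cells per well, a 15-concentration compound series was applied for 3 hr at 37C. Luminescence from CellTiter-Glo, read following 30 min at room temperature, reflected cell viability.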

[3] = qHTS RealTime-Glo MT Cell Viability Assay in HepG2 cells - 24 hour (AID 1224867); details: RealTime-Glo luminescence; series mostly up to 76.8 µM; also: nearly all actives have a fitted effect of over 50% in size; also: potency is read from the fitted curve at half-maximal effect
Method in brief: (§1)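 Cells + NanoLuc/prosubstrate dispensed (600 cells/well) → 5 h at 37 C/5% CO2 → compounds in DMSO transferred → 40 h incubation at 37 C, luminescence read at 0, 8, 16, 24, 32, 40 h.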

[4] = A CellTox Green Cytotoxicity Assay to monitor cytotoxicity in HEK293 cells - 0 hour (AID 1224869); details: CellTox Green fluorescence; series mostly up to 76.8 µM; also: nearly all actives have a fitted effect of over 50% in size
Method in brief: (§2)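 Each value comes from one timepoint of a single continuous run in which HEK293 cells with CellTox Green were exposed to compound for up to 40 h at 37 C, dye fluorescence rising with cell death.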

[5] = qHTS RealTime-Glo MT Cell Viability Assay in HepG2 cells - 40 hour (AID 1224870); details: RealTime-Glo luminescence; series mostly up to 76.8 µM; also: nearly all actives have a fitted effect of over 50% in size; also: potency is read from the fitted curve at half-maximal effect
Method in brief: (§3)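 HepG2 cells mixed with RealTime-Glo MT reagents (NanoLuc plus cell-permeant prosubstrate) were seeded at 600 cells/well, incubated 5 h at 37 C/5% CO2, then pinned with compounds in DMSO; nonlytic luminescence tracked viability during 40 h treatment.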

[6] = A CellTox Green Cytotoxicity Assay to monitor cytotoxicity in HEK293 cells - 40 hour (AID 1224871); details: CellTox Green fluorescence; series mostly up to 76.8 µM; also: nearly all actives have a fitted effect of over 45% in size; also: potency is read from the fitted curve at half-maximal effect
Method in brief: as §2

[7] = qHTS RealTime-Glo MT Cell Viability Assay in HepG2 cells - 8 hour (AID 1224873); details: RealTime-Glo luminescence; series mostly up to 76.8 µM; also: nearly all actives have a fitted effect of over 55% in size; also: potency is read from the fitted curve at half-maximal effect
Method in brief: as §3

[8] = A CellTox Green Cytotoxicity Assay to monitor cytotoxicity in HEK293 cells - 24 hour (AID 1224875); details: CellTox Green fluorescence; series mostly up to 76.8 µM; also: nearly all actives have a fitted effect of over 45% in size; also: potency is read from the fitted curve at half-maximal effect
Method in brief: as §2

[9] = A CellTox Green Cytotoxicity Assay to monitor cytotoxicity in HepG2 cells - 16 hour (AID 1224876); details: CellTox Green fluorescence; series mostly up to 76.8 µM; also: nearly all actives have a fitted effect of over 45% in size; also: potency is read from the fitted curve at half-maximal effect
Method in brief: (§4)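 Continuous culture of HepG2 cells with a membrane-impermeant DNA dye; rising fluorescence marks dead cells. Compound exposure lasted up to 40 h at 37 C, with reads every 8 h from 0 h.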

[10] = qHTS RealTime-Glo MT Cell Viability Assay in HepG2 cells - 32 hour (AID 1224877); details: RealTime-Glo luminescence; series mostly up to 76.8 µM; also: nearly all actives have a fitted effect of over 55% in size; also: potency is read from the fitted curve at half-maximal effect
Method in brief: as §1

[11] = A CellTox Green Cytotoxicity Assay to monitor cytotoxicity in HepG2 cells - 24 hour (AID 1224878); details: CellTox Green fluorescence; series mostly up to 76.8 µM; also: nearly all actives have a fitted effect of over 45% in size; also: potency is read from the fitted curve at half-maximal effect
Method in brief: as §4

[12] = A CellTox Green Cytotoxicity Assay to monitor cytotoxicity in HepG2 cells - 40 hour (AID 1224879); details: CellTox Green fluorescence; series mostly up to 76.8 µM; also: nearly all actives have a fitted effect of over 40% in size; also: potency is read from the fitted curve at half-maximal effect
Method in brief: as §4

[13] = qHTS RealTime-Glo MT Cell Viability Assay in HEK293 cells - 0 hour (AID 1224880); details: RealTime-Glo luminescence; series mostly up to 76.8 µM
Method in brief: (§5)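 qHTS format; HEK293 cells with NanoLuc/prosubstrate reagent, 37 C/5% CO2 for 5 h pre-dosing; compounds 23 nL in DMSO; luminescence at each time point reflects viable cells.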

[14] = A CellTox Green Cytotoxicity Assay to monitor cytotoxicity in HEK293 cells - 32 hour (AID 1224881); details: CellTox Green fluorescence; series mostly up to 76.8 µM; also: nearly all actives have a fitted effect of over 40% in size; also: potency is read from the fitted curve at half-maximal effect
Method in brief: as §2

[15] = qHTS assay to identify small molecule antagonists of the estrogen related receptor (ERR) signaling pathway from Tox21 library (AID 1224848); details: ERR reporter cell line, luciferase antagonist mode, 18 h; series mostly up to 92.4 µM; also: nearly all actives have a fitted effect of over 50% in size; also: potency is read from the fitted curve at half-maximal effect
Method in brief: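 Cells: ERR line, 2,000/well; 6 h preincubation 37 C/5% CO2. Cpd in DMSO via pin tool; 18 h, 37 C. ONE-Glo, 30 min RT, luminescence.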

[16] = qHTS RealTime-Glo MT Cell Viability Assay in HEK293 cells - 16 hour (AID 1224872); details: RealTime-Glo luminescence; series mostly up to 76.8 µM; also: nearly all actives have a fitted effect of over 50% in size; also: potency is read from the fitted curve at half-maximal effect
Method in brief: (§6)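 Tox21 10K qHTS, HEK293, 600 cells/well, RealTime-Glo reagent co-dispensed with cells; 5 h preincubation, compound by pintool, 37 C, luminescence at 0–40 h.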

[17] = qHTS RealTime-Glo MT Cell Viability Assay in HEK293 cells - 40 hour (AID 1224874); details: RealTime-Glo luminescence; max response: stronger effect = lower value; also: nearly all actives have a fitted effect of over 50% in size; also: potency is read from the fitted curve at half-maximal effect
Method in brief: as §5

[18] = qHTS RealTime-Glo MT Cell Viability Assay in HEK293 cells - 32 hour (AID 1224868); details: RealTime-Glo luminescence; series mostly up to 76.8 µM; also: nearly all actives have a fitted effect of over 50% in size; also: potency is read from the fitted curve at half-maximal effect
Method in brief: as §6

[19] = qHTS assay to identify small molecule agonists of the estrogen related receptor (ERR) signaling pathway from Tox21 library (AID 1224849; calls by dose curve; also: nearly all actives have a fitted effect of over 15% in size); details: ERR reporter cell line, ONE-Glo luciferase, 18 h
Method in brief: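 We plated ERR reporter cells, waited 6 h, added compounds in DMSO by pin tool and incubated them 18 h at 37 C. ONE-Glo was then added and luminescence read after 30 min.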
% is scaled to controls: 0 for no effect and ±100 for the full control effect.

CCCCC(CC)COC(=O)CC(C(=O)OCC(CC)CCCC)S(=O)(=O)O (stereo unspecified)
active: Potency [2] 86.4 µM and 80 µM | Potency [6] 24.5 µM | Potency [8] 21.9 µM | Potency [9] 33.4 µM and 38.9 µM | Potency [11] 42 µM and 38.9 µM | Potency [12] 42 µM and 43.6 µM | Potency [14] 21.9 µM
inactive: Potency [1] | Potency [3] | Potency [4] | Potency [5] | Potency [7] | Potency [10] | Potency [13]

NC(N)=Nc1nc(CSCC/C(N)=N/S(N)(=O)=O)cs1
3.89 µM (active) and inactive: Potency [11]
inactive: Potency [1] | Potency [2] | Potency [15] | Potency [3] | Potency [4] | Potency [5] | Potency [6] | Potency [16] | max response [17] -7.2% and 0.8% | Potency [8] | Potency [10] | Potency [12] | Potency [13] | Potency [14]
4.36 µM (active) and inactive: Potency [9]

CC(C(O)c1ccc(O)cc1)N1CCC(Cc2ccccc2)CC1 (stereo unspecified)
inactive: Potency [1] | Potency [2] | Potency [15] | Potency [3] | Potency [18] | Potency [4] | Potency [5] | Potency [6] | Potency [16] | max response [17] -13.3% | Potency [8] | Potency [9] | Potency [10] | Potency [11] | Potency [12] | Potency [13] | Potency [14]

C1COC(NC(C2CC2)C2CC2)=N1
inactive: Potency [1] | Potency [2] | Potency [15] | activity change, positive = activation ([19]; at 42.5 µM (top of the series)) -1.34% | Potency [18] | Potency [4] | Potency [5] | Potency [6] | Potency [16] | Potency [7] | max response [17] 5.02% | Potency [8] | Potency [9] | Potency [11] | Potency [12] | Potency [13] | Potency [14]

Cc1c(O)cccc1C(=O)N[C@@H](CSc1ccccc1)[C@H](O)CN1C[C@H]2CCCC[C@H]2C[C@H]1C(=O)NC(C)(C)C
active: Potency [2] 49.2 µM | Potency [15] 15 µM and 18.8 µM | Potency [18] 19 µM | Potency [17] 13.4 µM | Potency [12] 42.5 µM and 10.7 µM
inactive: Potency [1] | activity change, positive = activation ([19]; at 42.5 µM (top of the series)) -54.6% | activity change, positive = activation ([19]; at 92.4 µM (top of the series)) -64.1% | Potency [4] | Potency [6] | Potency [7] | Potency [8] | Potency [9] | Potency [10] | Potency [11] | Potency [13] | Potency [14]

Cc1scc2c1N(C(=O)CN1CCN(C)CC1)c1ccccc1NC2=O
inactive: Potency [1] | Potency [2] | Potency [3] | Potency [18] | Potency [4] | Potency [5] | Potency [6] | Potency [16] | max response [17] 1.2% | Potency [8] | Potency [9] | Potency [10] | Potency [11] | Potency [12] | Potency [13] | Potency [14]

Cc1c2oc3c(C)ccc(C(=O)N[C@@H]4C(=O)N[C@H](C(C)C)C(=O)N5CCC[C@H]5C(=O)N(C)CC(=O)N(C)[C@@H](C(C)C)C(=O)O[C@@H]4C)c3nc-2c(C(=O)N[C@@H]2C(=O)N[C@H](C(C)C)C(=O)N3CCC[C@H]3C(=O)N(C)CC(=O)N(C)[C@@H](C(C)C)C(=O)O[C@@H]2C)c(N)c1=O (I: T[dV]P[Sar][NMeV] / II: T[dV]P[Sar][NMeV]; ester I:1-I:C, II:1-II:C; linker I:N-II:N via Actinocin(9to1))
inactive: Potency [2] | Potency [4] | Potency [6] | Potency [8] | Potency [9] | Potency [11] | Potency [13] | Potency [14]
active: Potency [1] 1.1 µM | Potency [3] 8.47 µM and 2.68 µM | Potency [18] 12 nM and 21.3 nM | Potency [16] 33.7 nM and 120 nM | Potency [7] 9.5 µM and 10.7 µM | Potency [17] 8.5 nM and 16.9 nM

COC(=O)[C@H]1[C@H]2C[C@@H]3c4[nH]c5cc(OC)ccc5c4CCN3C[C@H]2C[C@@H](OC(=O)c2cc(OC)c(OC)c(OC)c2)[C@@H]1OC
active: Potency [15] 24.3 µM and 19.9 µM and 26.6 µM | Potency [18] 5.48 µM and 6.34 µM and 9.52 µM | Potency [16] 4.89 µM and 5.65 µM and 4.77 µM | Potency [17] 4.36 µM and 7.98 µM and 8.49 µM | Potency [12] 43.6 µM and 40 µM and 23.9 µM
inactive: Potency [1] | Potency [2] | Potency [4] | Potency [5] | Potency [6] | Potency [8] | Potency [9] | Potency [11] | Potency [13] | Potency [14]

CC(N)=O
inactive: Potency [1] | Potency [2] | Potency [3] | Potency [4] | Potency [5] | Potency [6] | Potency [16] | max response [17] 14.5% | Potency [8] | Potency [9] | Potency [11] | Potency [12] | Potency [13] | Potency [14]

CCn1cc(C(=O)O)c(=O)c2cc(F)c(N3CCNC(C)C3)c(F)c21 (stereo unspecified)
inactive: Potency [1] | Potency [2] | Potency [15] | activity change, positive = activation ([19]; at 42.5 µM (top of the series)) 3.97% | Potency [3] | Potency [18] | Potency [4] | Potency [5] | Potency [6] | Potency [16] | Potency [7] | max response [17] 14.9% | Potency [8] | Potency [9] | Potency [10] | Potency [11] | Potency [13] | Potency [14]

Cc1cc(OCCOCC[N+](C)(C)Cc2ccccc2)ccc1C(C)(C)CC(C)(C)C
inactive: Potency [1] | activity change, positive = activation ([19]; at 42.5 µM (top of the series)) -54.7% | activity change, positive = activation ([19]; at 92.4 µM (top of the series)) -79.5% | Potency [4]
active: Potency [2] 100 µM and 55.2 µM | Potency [15] 13.6 µM and 6.68 µM | Potency [18] 10.9 µM and 7.56 µM | Potency [5] 12.2 µM and 8.49 µM | Potency [6] 21.7 µM and 23.9 µM | Potency [16] 19.4 µM and 19 µM | Potency [7] 21.7 µM and 23.9 µM | Potency [17] 9.71 µM and 6.01 µM | Potency [8] 21.7 µM and 23.9 µM | Potency [9] 19.4 µM and 15.1 µM | Potency [10] 13.7 µM and 9.52 µM | Potency [11] 17.3 µM and 10.7 µM | Potency [12] 13.7 µM and 8.49 µM | Potency [14] 21.7 µM and 23.9 µM

Source: PubChem BioAssay (Tox21)
